Screens as filed in PubChem.
ABHD5-PLIN5 inh – inhibitors of human ABHD5-perilipin-5 interaction | Q00G26+Q8WTS1 | Split G. princeps luciferase complementation, luminescence, 4 h | inhibition, % at 4 µM | actives 0.78% (n = 360,000) | AID 602281;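 active = inhibition above the mean inhibition across every tested compound plus 3 SD, cut at about 22% in these data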;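 note: 0% = DMSO only wells and the 100% control is not disclosed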
Mdm2 MdmX PPI – inhibitors of human Mdm2/MdmX interaction; O15151+Q00987; actives 3% (n = 330,000); inhibition, % at 8 µM; AID 485346; SaOS-2 split-luciferase Mdm2/MdmX complementation, luminescence;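 active = inhibition of at least 50% at 8 µM in the primary screen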
HIF-2a block – inhibitors of HIF-2a. actives 0.72% (n = 360,000). inhibition, % at 18.8 µM. AID 624352. 786-0 RCC cells HIF-2a reporter, luciferase luminescence, overnight;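 active = inhibition of the luminescence signal of 40% or more relative to plate controls, in a single-dose primary screen at 18.75 µM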
Peg3 promoter – reduces Peg3 promoter-driven luciferase expression in HeLa | HeLa PEG-Prom luciferase reporter, luminescence, overnight | inhibition, % at 20 µM | actives 1.7% (n = 360,000) | AID 588405;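 active = inhibition of at least 50% at 20 µM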
KKLEB cytotox – CF airway cell cytotoxicity counter-screen; activity change (cytotoxicity), % at 5 µM; KKLEB CF airway cells viability, ATPlite luminescence, overnight; stronger effect = lower value; cells stimulated with P. aeruginosa culture filtrate; actives 0.36% (n = 360,000);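 active = corrected activity change at or below -50% at 5 µM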
CF NFkB inh – inhibitors of cystic fibrosis induced NF-kB. actives 0.86% (n = 360,000). inhibition, % at 5 µM. KKLEB NF-kB-GFP reporter, PAF-induced, GFP fluorescence overnight. AID 588850;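 active = at least 50% inhibition at 5 µM, scaled per plate between neutral and stimulator controls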;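 note: PAF is a Pseudomonas aeruginosa culture filtrate used as stimulus; plate controls were PAF-stimulated DMSO wells for no effect and unstimulated DMSO wells for full effect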
Mdm2 MdmX conf – human Mdm2/MdmX binding inhibition, confirmed; luminescent assay; shares compounds with Mdm2 MdmX PPI; actives 55% (n = 10,000); inhibition, % at 8 µM; in the data active = inhibition above about 40%
FLuc counter – counter-screen for Mdm2/MdmX inhibitors: full-length luciferase; shares compounds with Mdm2 MdmX PPI; SaOS-2 full-length luciferase counterscreen, luminescence; inhibition, % at 8 µM; actives 77% (n = 6,200);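 active = mean inhibition at 8 µM reaching about 37%, which flags the compound as non-specific, limit read from the data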;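 note: p53-null SaOS-2 cells with luciferase driven by a doxycycline-inducible promoter; compound on cells about two nights before reading with doxycycline added after day one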
* marks the source's active call; other numbers are inactive results; / = no result given. An excerpt weighted towards active compounds, which were near 4.6% of everything screened.

SMILES | ABHD5-PLIN5 inh | Mdm2 MdmX PPI | HIF-2a block | Peg3 promoter | KKLEB cytotox | CF NFkB inh | Mdm2 MdmX conf | FLuc counter
c1coc(-c2ccc3nncn3c2)c1 | 20 | / | 8 | -10 | 15 | -10 | / | /
NC(CSS(=O)(=O)O)=NCCC12CC3CC(CC(O)(C3)C1)C2 | -30 | 5 | -18 | -36 | 3 | 1 | / | /
Cc1cc(F)ccc1S(=O)(=O)Nc1ccc(O)c(Sc2ncn[nH]2)c1 | -2 | 14 | 10 | -4 | -5 | 2 | / | /
N#Cc1cccc(NS(=O)(=O)c2ccccc2Cl)c1 | 6 | -8 | 0 | 5 | 12 | -46 | / | /
O=C(N/N=C/c1cn(-c2ccccc2)nc1-c1cccs1)c1ccccc1F | 0 | 26 | -146 | -35 | 2 | -33 | / | /
COc1ccc(NC(=O)CCOc2ccccc2C)cc1S(=O)(=O)N1CCCCC1 | -2 | -14 | 16 | -2 | 7 | -25 | / | /
Cc1sc2ncnc(SCC(=O)N3CCC(c4noc5ccc(F)cc45)CC3)c2c1C | 3 | 22 | -1 | -7 | -11 | -3 | / | /
COc1ccc(Cc2nnc(SCC(=O)Nc3ccc(N4CCOCC4)cc3)o2)cc1 | 5 | 29 | 10 | 0 | 5 | -5 | / | /
CCOc1cc(/C=C/C(=O)O)ccc1OCCO | -5 | -2 | 11 | 8 | 0 | -7 | / | /
CCN(CC)CCOC(c1ccccc1)c1ccc(C)cc1 (stereo not drawn) | 3 | 10 | 18 | 2 | 3 | -1 | / | /
CCCCCCCN(C(=O)CCl)c1cccc(C)c1 | 4 | 99* | 19 | 6 | -87* | 78* | 97* | 23
CCc1nc2ccc(C(=O)NCCN3CCNC3=O)cn2c1N(CC)CCOC | -4 | / | 9 | 0 | -7 | 14 | / | /
O=C(/C=C/c1cn(-c2ccccc2)nc1-c1ccccc1)Nc1ccc(C(=O)O)cc1 | -1 | 9 | -201 | -102 | 9 | -8 | / | /
Cc1cc(=O)[nH]c2c(C)c(N)ccc12 | 3 | -21 | 13 | 25 | -6 | -12 | / | /
Cc1nc(Nc2nc3c(c(=O)[nH]2)CCC3)nc2ccccc12 | 7 | 65* | -82 | 86* | -3 | 65* | 88* | 22
Cc1ccc(-c2nnc(Sc3nc4ccccc4o3)c3ccccc23)cc1 | 6 | 53* | -27 | -48 | -15 | 35 | -8 | /
COc1ccc(C)cc1NC(=O)CN1CCCC1c1ccc2c(c1)OCCCO2 (stereo not drawn) | 3 | 32 | 6 | 16 | -7 | -7 | / | /
COc1ccc(-c2cc(C(F)(F)F)c(C#N)c(SCC(=O)Nc3nc(C)co3)n2)cc1 | 1 | 62* | -13 | 57* | -7 | -18 | 23 | /
COc1ccc(Cl)cc1/C=C/c1ccc2cccc(O)c2n1 | -18 | 50* | -194 | -140 | 2 | -17 | 1 | /
CCCCn1nnnc1C(c1ccccc1)N1CCN(c2ccccn2)CC1 (stereo not drawn) | -2 | / | -6 | / | / | / | / | /
COc1ccc(NC(=O)c2nnn(CC(=O)Nc3ccccc3OC)c2N)c(OC)c1 | -2 | 68* | 6 | -21 | -4 | 7 | -2 | /
Cc1ccc2[nH]c3c(N4CCc5ccccc5C4)ncnc3c2c1 | 8 | 39 | -93 | -101 | -2 | -6 | / | /
COCCCNC(=O)/C=C1\Sc2ccccc2N(Cc2ccccc2F)C1=O | 6 | 88* | -122 | -109 | 2 | -4 | 53* | 38*
O=C(Nc1ccc(N2CCN(c3ccc(C(F)(F)F)cn3)CC2)nc1)c1cccs1 | -5 | 56* | 10 | -2 | 3 | 15 | 6 | /
CC1CN(C2CCCCC2)C(=S)N(c2ccccc2)C1=O (stereo not drawn) | 9 | / | 2 | 4 | -5 | -2 | / | /
SMILES | ABHD5-PLIN5 inh | Mdm2 MdmX PPI | HIF-2a block | Peg3 promoter | KKLEB cytotox | CF NFkB inh | Mdm2 MdmX conf | FLuc counter
COc1cccc(/C=N/NC(=O)c2c(C)nc3ccc(Br)cn23)c1O | 0 | 67* | -20 | 49 | -10 | 16 | 74* | 32
COc1ccc(-c2ccc(C(=O)NCc3ccc(C(F)(F)F)cc3)c3occc23)c(C)c1 | -11 | / | -53 | -24 | -12 | 10 | / | /
Clc1ccccc1Nc1nc(-c2ccncc2)nc2ccccc12 | -5 | 40 | 23 | -1 | 0 | -10 | / | /
COc1cccc(/C=C2/Sc3ccc(C(=O)NCCN4CCCCCC4)cc3NC2=O)c1 | 9 | 98* | 15 | 100* | -7 | 6 | 30 | /
COC(=O)COc1ccc(S(=O)(=O)Nc2ccc3c(c2)OCO3)cc1 | 4 | 14 | 8 | 10 | 4 | -14 | / | /
O=C1NC[C@@H](CCCCN2CCN(CCC3CCCCC3)C(=O)C2=O)N(Cc2ccccc2)C1=O | 4 | / | 3 | / | / | / | / | /
Cc1[nH]c2ccccc2c1C(=O)c1cc(Cc2ccccc2)sc1N | 10 | / | 5 | / | / | / | / | /
CCCCN(CC)CCCNC(=O)c1cc2c(=O)n(C)c3ccccc3c2n1C | 9 | 69* | -28 | -7 | -8 | -40 | 23 | /
COc1cc([N+](=O)[O-])ccc1NC(=O)CC1SC(=Nc2ccc(F)cc2)N(CCC2=CCCCC2)C1=O (stereo not drawn) | -8 | 77* | -10 | -12 | 7 | -7 | 85* | 65*
COc1ccc(C(=O)c2ccc(Br)cc2)c2ccccc12 | 10 | 52* | 2 | 29 | -18 | 21 | 53* | 80*
Cc1cc(C)c2ccc3c(C)c(C)nc3c2[nH]1 | 1 | 70* | -57 | -12 | -25 | 23 | 42* | 45*
Nc1nnc(-c2cn(-c3ccccc3)nc2-c2ccc(Cl)cc2)o1 | 1 | 58* | -6 | 8 | -10 | 25 | 25 | /
O=C1OC(CC(=O)N(Cc2nnc(-c3ccc(Cl)cc3)o2)C2CC2)c2ccccc21 (stereo not drawn) | 3 | 13 | 0 | -6 | -4 | 17 | / | /
CC(=O)Nc1ccc(S(=O)(=O)/N=C2\C(=O)c3ccccc3C([O-])=C2n2cc[n+](-c3ccccn3)c2)cc1 | -7 | 55* | -9 | -2 | 10 | -40 | 33 | 52*
Cc1ccc(NCc2nnc(SCC(=O)c3ccc4c(c3)OCCO4)o2)c(C)c1 | 2 | 57* | 12 | 4 | -23 | 32 | 7 | /
